This is part of a sample that, as a whole, favours compounds with a hit. Of some 83,000 tested, about 20% had one in any assay.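 The test compound was applied at a single concentration to cells in 96-well plates for 48 hours, and percent growth was recorded.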 A number with no mark means an inactive call. The source made the active and inactive calls. Rule for the calls: active = growth percent below 10; inactive = the rest.
What was measured:
Assay in all cases: NCI-60 one-dose screen, 48 h (100 = growth as untreated, 0 = no growth, -100 = all killed)
Conditions in all cases: 10 µM unless noted
SK-MEL-2 melanoma = tested on: SK-MEL-2 melanoma
EKVX NSCLC = tested on: EKVX NSCLC
SN12C renal = tested on: SN12C renal
UO-31 renal = tested on: UO-31 renal
TK-10 renal = tested on: TK-10 renal
ACHN renal = tested on: ACHN renal
CAKI-1 renal = tested on: CAKI-1 renal
CCRF-CEM leukemia = tested on: CCRF-CEM leukemia
MOLT-4 leukemia = tested on: MOLT-4 leukemia
SR leukemia = tested on: SR leukemia
RPMI-8226 leukemia = tested on: RPMI-8226 leukemia
OVCAR-8 ovarian = tested on: OVCAR-8 ovarian
OVCAR-5 ovarian = tested on: OVCAR-5 ovarian
OVCAR-4 ovarian = tested on: OVCAR-4 ovarian
SK-OV-3 ovarian = tested on: SK-OV-3 ovarian
IGROV1 ovarian = tested on: IGROV1 ovarian
OVCAR-3 ovarian = tested on: OVCAR-3 ovarian
HS 578T breast = tested on: HS 578T breast
NCI/ADR-RES ovarian = tested on: NCI/ADR-RES ovarian
A498 renal = tested on: A498 renal

Compound | growth (SK-MEL-2 melanoma) | growth (EKVX NSCLC) | growth (SN12C renal) | growth (UO-31 renal) | growth (TK-10 renal) | growth (ACHN renal) | growth (CAKI-1 renal) | growth (CCRF-CEM leukemia) | growth (MOLT-4 leukemia) | growth (SR leukemia) | growth (RPMI-8226 leukemia) | growth (OVCAR-8 ovarian) | growth (OVCAR-5 ovarian) | growth (OVCAR-4 ovarian) | growth (SK-OV-3 ovarian) | growth (IGROV1 ovarian) | growth (OVCAR-3 ovarian) | growth (HS 578T breast) | growth (NCI/ADR-RES ovarian) | growth (A498 renal)
COc1ccc2nc(NC(=O)CN3CCn4c(nnc4C(F)(F)F)C3)sc2c1 | 106% | 73.1% | 92.2% | 80.6% | 97.5% | 90.7% | 77.7% | 86.5% | 95.8% | 87.8% | 90% | 96.5% | 97.9% | 104% | 105% | 92.8% | 93.7% | 97% | 93.6% | –
Cc1cc(C)c(C(=O)c2cccs2)c(C)c1 | 100% | 117% | 94% | 67.8% | 96.2% | 108% | 95.2% | 97.9% | 104% | 86.1% | 98.1% | 106% | 98.1% | 109% | 101% | 97.7% | 113% | 109% | 105% | –
O=C(Nc1cccc(Cl)c1)Nc1cccc(Cl)c1 | 114% | 72.5% | 85.2% | 72.7% | 74.3% | 59.2% | 78.2% | 38.8% | – | 66.4% | 3.08% (active) | 77% | 86.8% | 62.4% | 93.4% | 91.4% | – | 80.7% | 55.6% | 59.5%
Nc1nc(Nc2ccccc2SSc2ccccc2Nc2nc(N)nc(C(Cl)(Cl)Cl)n2)nc(C(Cl)(Cl)Cl)n1 | 72.3% | 67.5% | 19.3% | -38.5% (active) | 116% | -25.3% (active) | 52.2% | 45.5% | 46.7% | 14.8% | 36.1% | 47.9% | 82% | 65.3% | 121% | 37% | 64.6% | 73.4% | 48.9% | –
N#Cc1c(-c2ccccc2)cc(-c2ccccc2)n(CCCCCCC(=O)O)c1=O | 88.8% | 92.5% | 99.2% | 82.7% | 105% | 98.8% | 97.7% | 106% | 98.4% | 88.4% | 108% | – | 99.5% | 111% | 117% | 105% | 109% | 101% | 102% | –
O=c1[nH]c(SCc2ccccc2)nc2nc(Nc3ccc(NC(=S)Nc4ccccc4)cc3)nc(-c3ccc(O)cc3O)c12 | 87.8% | 95.9% | 88% | 107% | 133% | 89.5% | 101% | 94.5% | – | 54.8% | 96.5% | 108% | 87.5% | 100% | 91.4% | – | 81.1% | 107% | 99.3% | 108%
C[C@H]1C(=O)N2c3ccccc3[C@@]3(O)C[C@@H](n4cnc5ccccc5c4=O)C(=O)N1[C@@H]23 | 19.2% | 103% | 120% | 86.5% | 109% | 104% | 99.2% | 95% | 105% | – | – | 91.7% | 110% | 109% | 104% | – | 115% | 32.9% | 104% | 121%
O=C(Nc1ccccc1)P(=O)(O)c1ccccc1 | 118% | 113% | 92.1% | 76.9% | 107% | 93.9% | 117% | 120% | 95% | 98% | 111% | 92.4% | 92.9% | 105% | 113% | 121% | 104% | 107% | 99.4% | –
Cc1c2oc3c(C)ccc(C(=O)OC(C)C4NC(=O)C(C(C)C)N(C)C(=O)CN(C)C(=O)C5CCCN5C(=O)C(C(C)C)NC4=O)c3nc-2c(C(=O)OC(C)C2NC(=O)C(C(C)C)N(C)C(=O)CN(C)C(=O)C3CCCN3C(=O)C(C(C)C)NC2=O)c(N)c1=O (configuration not stated) | -64.8% (active) | 5.92% (active) | 7.77% (active) | -8.49% (active) | -7.83% (active) | 1.27% (active) | 3.24% (active) | 18.4% | – | – | – | – | 14.6% | – | 22.5% | 7.56% (active) | 5.3% (active) | -2.72% (active) | 16.9% | -75.4% (active)
NC(=N\N=C/Cc1ccccc1)/C(N)=N\N=C\Cc1ccccc1 | 108% | 110% | 102% | 91.2% | 110% | 94.8% | 102% | 95.8% | – | 81.5% | 101% | 107% | 98.8% | 100% | 113% | 119% | 110% | 105% | 103% | 90.1%
N#Cc1c(-c2ccccc2)cc(-c2ccccc2)n(CCCC(=O)O)c1=O | 97.8% | 94% | 96.2% | 85.8% | 124% | 97.8% | 97.1% | 104% | 97.3% | 91.8% | 103% | 51.3% | 104% | 102% | 105% | 99.4% | 112% | 107% | 99.8% | –
COc1ccc(C(=O)COc2ccc(/C=C3\Oc4ccc5ccccc5c4C3=O)cc2)cc1 | 77.9% | 90.9% | 91.8% | -2.22% (active) | 142% | 156% | 96% | -21.9% (active) | – | 40.2% | 66.8% | – | 106% | 88.9% | 97.8% | – | 115% | 96.3% | 97.4% | 102%
COc1ccc(-c2cnc(SCC(=O)Nc3ccc(-c4nc5ccccc5s4)cc3)n2-c2ccc(OC)cc2)cc1 | 102% | 108% | 104% | 91.7% | 108% | 111% | 103% | 94.2% | – | 99.5% | 113% | 105% | 99% | 111% | 111% | 91.5% | 109% | 105% | 107% | 108%
O=C(NCCCl)NCCN1c2nc3ccccc3cc2Sc2cc3ccccc3nc21 | 40.5% | 54.7% | 67.3% | -5.97% (active) | 99.2% | 64.8% | 248% | 20.5% | – | 35.9% | 42% | 56.2% | 82.2% | 49.5% | 77.1% | – | 142% | 58% | 57.4% | 80.3%
Nc1nc(SCc2cccnc2)c2ncn(C3OC(CO)C(O)C3O)c2n1 (configuration not stated) | 109% | 101% | 89.2% | 72.7% | 99.5% | 92.2% | 98.6% | 115% | 111% | 118% | 115% | – | 90.1% | 112% | 107% | 98.6% | 99.9% | 109% | 102% | –

— PubChem BioAssay (NCI)
